# Laboratory results published in PubChem BioAssay (NCATS).
# Records with an inconclusive call do not appear. Calls of active or inactive are those of the source. Unless noted, calls come from the whole dose curve; as a rule, active = well fitted curve in the direction sought with a large enough effect; inconclusive = small, poorly fitted or top-dose-only effect, or another doubt; inactive = no such curve, though single readings can be large; an effect the other way counts as inactive or inconclusive.
# Columns and labels:
# [1] = AP1 Signaling Pathway (AID 357; active = well fitted curve in either direction with a large enough effect, not every such curve was filed as active;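 note: ME-180 reporter cells stimulated with EGF at its EC50 level; % is set by controls: 0 for no effect and ±100 for the full control effect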); settings: ME-180 AP-1-bla reporter, EGF-induced, beta-lactamase ratio, 5 h; at 7.69 µM (top of the series) unless noted
# How it was run: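 AP-1-bla ME-180 cells, Opti-MEM + 0.5% dialyzed FBS, plated overnight 37 °C. Cpd titration + EC50 EGF, 5 h 37 °C. CCF4 2.5 h RT; ex 405, em 460/530 ratio → %activity, AC50.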
# [2] = biological target: Cytochrome P450 1A2 (Homo sapiens) (UniProt P05177); test: p450-cyp1a2 (AID 410; calls by dose curve; note: potency is the fitted concentration of half-maximal effect)
# Cytochrome P450 1A2 (Homo sapiens), sequence (P05177 whole entry, looked up): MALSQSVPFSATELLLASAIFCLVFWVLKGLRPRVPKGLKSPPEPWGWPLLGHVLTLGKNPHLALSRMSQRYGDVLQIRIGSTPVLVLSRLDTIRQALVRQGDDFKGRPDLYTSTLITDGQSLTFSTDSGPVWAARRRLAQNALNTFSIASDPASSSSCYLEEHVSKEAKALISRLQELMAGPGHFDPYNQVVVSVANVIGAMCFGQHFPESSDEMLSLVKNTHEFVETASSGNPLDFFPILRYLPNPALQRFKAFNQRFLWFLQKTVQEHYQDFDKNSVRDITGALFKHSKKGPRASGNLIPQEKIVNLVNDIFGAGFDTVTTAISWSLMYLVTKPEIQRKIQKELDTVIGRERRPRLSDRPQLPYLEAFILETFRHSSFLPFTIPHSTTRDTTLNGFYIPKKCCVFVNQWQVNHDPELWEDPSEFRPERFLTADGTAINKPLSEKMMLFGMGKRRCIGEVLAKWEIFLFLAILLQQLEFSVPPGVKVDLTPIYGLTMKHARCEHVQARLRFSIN
# How it was run: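 Human CYP1A2 (20nM) demethylated Luciferin-ME at its Km (100uM) in 100mM KPO4. After 10 min compound preincubation, NADPH regeneration ran the reaction 60 min at room temperature. Luciferin was read by luminescence, normalized to 57 uM furafylline.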
# [3] = NFAT Signaling Pathway (AID 444; active = well fitted curve in either direction with a large enough effect, not every such curve was filed as active;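 note: carbachol stimulus at about its EC50 of 1 µM final; % is set by controls: 0 for no effect and ±100 for the full control effect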); settings: Jurkat NFAT-bla M1, carbachol, beta-lactamase ratio, 5 h; at 7.69 µM (top of the series) unless noted
# How it was run: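 Read-out: CCF4 FRET ratio (460 nm/530 nm) after 1 h RT dye loading, used for %activity and AC50 from titration series. Cells: Jurkat NFAT-β-lactamase/M1 line, treated with compound plus 1 uM carbachol for 5 h, 37 °C.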
# [4] = Stat Signaling Pathway (AID 446; active = well fitted curve in either direction with a large enough effect, not every such curve was filed as active;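 note: ME-180 cervical cancer cells given 40 pM IL-6 alongside compound; SIE-controlled beta-lactamase reporter measured as 460/530 nm FRET emission ratio; % is set by controls: 0 for no effect and ±100 for the full control effect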); settings: ME-180 SIE beta-lactamase reporter, IL-6 stimulated, 5 h; at 7.69 µM (top of the series) unless noted
# How it was run: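 Reporter line: ME-180 cervical carcinoma, SIE-beta-lactamase. Treatment: compound with 40 pM IL-6, 5 hrs, 37 C, in low-serum OPTI-MEM with 10 mM HEPES pH 7.3. Detection: 460/530 nm fluorescence.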
# [5] = biological target: Glucocorticoid receptor (Homo sapiens) (UniProt P04150); test: GR-GFP Redistribution (AID 450;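 active = compounds whose dose series gives a full or clear partial fitted curve of increased nuclear translocation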; note: potency is the fitted concentration of half-maximal effect); settings: U2OS GR-GFP nuclear translocation, laser cytometry, 2 h
# Glucocorticoid receptor (Homo sapiens), sequence (P04150 whole entry, looked up, the tested form may be a part): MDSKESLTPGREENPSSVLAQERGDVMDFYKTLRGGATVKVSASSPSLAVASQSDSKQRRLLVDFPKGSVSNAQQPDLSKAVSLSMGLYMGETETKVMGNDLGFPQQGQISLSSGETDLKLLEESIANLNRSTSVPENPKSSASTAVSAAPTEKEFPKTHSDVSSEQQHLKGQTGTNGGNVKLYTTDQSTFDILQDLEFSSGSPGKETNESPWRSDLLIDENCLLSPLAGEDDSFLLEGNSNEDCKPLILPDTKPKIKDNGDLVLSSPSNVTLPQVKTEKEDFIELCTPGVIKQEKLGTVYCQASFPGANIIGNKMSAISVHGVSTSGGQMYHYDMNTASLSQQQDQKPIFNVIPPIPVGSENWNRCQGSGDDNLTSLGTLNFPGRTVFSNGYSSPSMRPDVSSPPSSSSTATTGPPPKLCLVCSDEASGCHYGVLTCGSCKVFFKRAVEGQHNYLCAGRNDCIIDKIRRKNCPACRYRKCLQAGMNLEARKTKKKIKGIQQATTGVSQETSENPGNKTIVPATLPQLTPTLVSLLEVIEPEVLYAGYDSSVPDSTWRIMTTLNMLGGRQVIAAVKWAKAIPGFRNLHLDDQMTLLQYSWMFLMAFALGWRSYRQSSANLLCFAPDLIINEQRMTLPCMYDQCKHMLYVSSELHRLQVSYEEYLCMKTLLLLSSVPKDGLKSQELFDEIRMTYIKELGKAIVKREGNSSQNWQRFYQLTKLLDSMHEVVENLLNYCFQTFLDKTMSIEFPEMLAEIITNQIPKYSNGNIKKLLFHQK
# [6] = biological target: Glucocorticoid receptor (Homo sapiens) (UniProt P04150); test: GR-EFC Redistribution (AID 451; calls by dose curve; note: potency is the fitted concentration of half-maximal effect); settings: CHO-K1 GR-EFC translocation, beta-gal luminescence, 2 h
# How it was run: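 Translocation of GR-ED fusion to nuclear EA restores b-gal, read by luminescence after 1 h room-temperature detection. Engineered CHO-K1 biosensor cells, 1,000/well, exposed 2 h at 37 C to titrations up to 46 uM final.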
# [7] = biological target: Mitogen-activated protein kinase 10 (Mus musculus) (UniProt Q61831); test: JNK3 AlphaScreen Assay (AID 530; active = well fitted curve in either direction with a large enough effect, not every such curve was filed as active;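 note: kinase came from lysate of stimulated human HepG2 cells; signal reports phosphorylation of biotinylated GST-cJun 1-79 at Ser73 with 10 µM ATP; % is set by controls: 0 for no effect and ±100 for the full control effect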)
# How it was run: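 Room-temperature AlphaScreen kinase assay; pre-activated HepG2 lysate as JNK3 source, biotin-GST-cJun(1-79) substrate, 10 uM ATP, compound 15 min preincubation.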
# [8] = biological target: 3',5'-cyclic-AMP phosphodiesterase 4B (Homo sapiens) (UniProt Q07343); test: qHTS Assay for Inhibitors of PDE-IV (AID 607; active = well fitted activation curve with a large enough effect in the main read-out, with a control signal flat, not every such curve was filed as active; note: % of control where 0% means no effect)
# 3',5'-cyclic-AMP phosphodiesterase 4B (Homo sapiens), sequence (Q07343 whole entry, looked up): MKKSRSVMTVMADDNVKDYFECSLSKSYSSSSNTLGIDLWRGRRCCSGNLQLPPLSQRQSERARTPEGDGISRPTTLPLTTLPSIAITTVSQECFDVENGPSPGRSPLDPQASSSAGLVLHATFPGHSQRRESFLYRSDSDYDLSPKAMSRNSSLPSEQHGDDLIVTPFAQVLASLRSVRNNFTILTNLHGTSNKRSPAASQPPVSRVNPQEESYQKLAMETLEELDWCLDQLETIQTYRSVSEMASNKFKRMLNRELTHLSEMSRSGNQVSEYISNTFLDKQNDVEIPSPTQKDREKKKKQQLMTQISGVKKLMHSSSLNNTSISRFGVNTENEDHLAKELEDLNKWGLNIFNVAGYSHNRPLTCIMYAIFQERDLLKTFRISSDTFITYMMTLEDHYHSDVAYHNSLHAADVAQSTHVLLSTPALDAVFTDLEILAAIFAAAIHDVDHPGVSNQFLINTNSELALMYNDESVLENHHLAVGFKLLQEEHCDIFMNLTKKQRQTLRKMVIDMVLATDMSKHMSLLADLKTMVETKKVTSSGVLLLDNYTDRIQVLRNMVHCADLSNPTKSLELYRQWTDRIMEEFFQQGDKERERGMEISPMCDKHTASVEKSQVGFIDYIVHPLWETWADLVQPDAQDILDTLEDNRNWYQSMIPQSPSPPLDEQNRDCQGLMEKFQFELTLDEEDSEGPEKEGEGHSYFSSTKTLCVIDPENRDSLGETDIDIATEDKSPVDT
# How it was run: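 Cell-based read-out of cAMP via a modified cyclic nucleotide-gated channel and membrane potential dye (535/590 nm) in HEK293 cells expressing PDE4 endogenously. Compounds tested up to 22.9 uM final; 100 uM RO 20-1724 reference.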
# [9] = biological target: Cytochrome P450 3A4 (Homo sapiens) (UniProt P08684); test: qHTS Assay for Inhibitors and Substrates of Cytochrome P450 3A4 (AID 884); note: potency is the fitted concentration of half-maximal effect; nearly all actives have a fitted effect of over 50% in size
# Cytochrome P450 3A4 (Homo sapiens), sequence (P08684 whole entry, looked up): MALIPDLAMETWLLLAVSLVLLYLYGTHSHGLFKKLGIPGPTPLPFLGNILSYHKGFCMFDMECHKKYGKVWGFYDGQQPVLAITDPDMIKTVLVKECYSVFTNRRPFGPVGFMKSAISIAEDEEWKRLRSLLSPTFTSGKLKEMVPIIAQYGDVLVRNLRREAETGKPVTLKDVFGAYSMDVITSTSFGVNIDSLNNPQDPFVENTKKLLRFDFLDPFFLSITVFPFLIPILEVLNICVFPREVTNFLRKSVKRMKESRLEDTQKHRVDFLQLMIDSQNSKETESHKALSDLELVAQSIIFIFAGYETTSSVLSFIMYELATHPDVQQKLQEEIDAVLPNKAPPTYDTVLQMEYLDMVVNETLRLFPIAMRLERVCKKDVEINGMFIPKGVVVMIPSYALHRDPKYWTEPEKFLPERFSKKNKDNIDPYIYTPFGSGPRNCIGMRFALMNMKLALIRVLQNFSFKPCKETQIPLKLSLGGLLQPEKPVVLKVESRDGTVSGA
# How it was run: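 20 nM human CYP3A4 with 25 uM Luciferin-PPXE (at KM) in 200 mM KPO4, preincubated 10 min with compound; NADPH regeneration started a 60 min RT reaction. Luciferin detected by luminescence, normalized to 57 uM ketoconazole as full inhibition.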
# [10] = biological target: Cytochrome P450 3A4 (Homo sapiens) (UniProt P08684); test: qHTS Assay for Activators of Cytochrome P450 3A4 (AID 885); note: nearly all actives have a fitted effect of over 65% in size
# How it was run: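 Signal was normalized against complete inhibition by 57 uM ketoconazole. The reaction used 20nM CYP3A4 with 25uM Luciferin-PPXE, 10-min compound preincubation and a 60-min NADPH-supported step at RT.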
# [11] = biological target: Cytochrome P450 2C19 (Homo sapiens) (UniProt P33261); test: qHTS Assay for Inhibitors and Substrates of Cytochrome P450 2C19 (AID 899); note: nearly all actives have a fitted effect of over 60% in size; note: potency is the fitted concentration of half-maximal effect
# Cytochrome P450 2C19 (Homo sapiens), sequence (P33261 whole entry, looked up): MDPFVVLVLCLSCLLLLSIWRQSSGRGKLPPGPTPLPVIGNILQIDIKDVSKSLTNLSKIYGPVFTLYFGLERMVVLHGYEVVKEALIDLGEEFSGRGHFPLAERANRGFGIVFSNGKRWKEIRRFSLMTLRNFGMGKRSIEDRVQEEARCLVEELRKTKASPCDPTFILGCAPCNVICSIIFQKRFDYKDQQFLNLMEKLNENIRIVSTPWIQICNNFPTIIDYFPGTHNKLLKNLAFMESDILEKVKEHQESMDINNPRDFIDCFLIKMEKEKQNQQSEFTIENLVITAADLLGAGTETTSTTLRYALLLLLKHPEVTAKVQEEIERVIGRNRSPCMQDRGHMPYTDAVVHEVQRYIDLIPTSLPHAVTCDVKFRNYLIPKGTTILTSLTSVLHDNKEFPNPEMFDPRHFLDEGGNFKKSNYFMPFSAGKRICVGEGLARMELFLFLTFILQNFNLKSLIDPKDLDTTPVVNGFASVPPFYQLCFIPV
# How it was run: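 Reactions contain 5nM enzyme, 10uM Luciferin-H EGE (KM) and 50mM KPO4; compound preincubates 10 min at 37C, NADPH regeneration starts turnover for 60 min. Luminescence after detection reagent gives activity.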
# [12] = qHTS Assay for Lipid Storage Modulators (AID 1519; calls by dose curve); settings: Drosophila S3 cells, BODIPY lipid droplet/cell ratio, laser cytometry, cells loaded with oleic acid; for activity change, negative = inhibition: at 57.5 µM (top of the series)
# How it was run: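 Cells seeded at 5,000 per well were treated with compounds over a concentration series and loaded with oleic acid (400 uM, as added). Lipid droplet fluorescence (488 nm excitation, 500-530 nm channel) was read by laser-scanning cytometry and normalized to 20 uM Triacsin C.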
# [13] = biological target: Dual specificity protein kinase CLK4 (Homo sapiens) (UniProt Q9HAZ1); test: qHTS Assay for Inhibitors of CDC-like Kinase 4 (Kinase-Glo Assay) (AID 1770); note: nearly all actives have a fitted effect of over 65% in size; note: potency is the fitted concentration of half-maximal effect
# Dual specificity protein kinase CLK4 (Homo sapiens), sequence (Q9HAZ1 whole entry, looked up): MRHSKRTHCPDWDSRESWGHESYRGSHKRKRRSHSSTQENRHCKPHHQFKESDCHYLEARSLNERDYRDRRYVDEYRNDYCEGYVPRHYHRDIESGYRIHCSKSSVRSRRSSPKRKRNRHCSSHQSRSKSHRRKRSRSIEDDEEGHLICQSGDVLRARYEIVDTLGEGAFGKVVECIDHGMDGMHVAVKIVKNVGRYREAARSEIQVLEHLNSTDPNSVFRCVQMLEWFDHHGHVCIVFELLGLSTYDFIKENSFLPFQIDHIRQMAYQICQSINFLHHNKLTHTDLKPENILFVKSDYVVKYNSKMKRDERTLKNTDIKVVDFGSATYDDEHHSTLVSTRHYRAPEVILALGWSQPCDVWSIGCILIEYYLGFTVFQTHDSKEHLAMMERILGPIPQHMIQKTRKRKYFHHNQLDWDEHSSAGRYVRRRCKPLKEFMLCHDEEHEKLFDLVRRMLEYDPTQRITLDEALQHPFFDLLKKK
# How it was run: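 Substrate mix (RS peptide 100 uM, ATP 1 uM) dispensed, compound pinned in, then Clk4 added to 25 nM final. Incubated 4.5 h at RT; Kinase-Glo reagent added, luminescence read after 5 min.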
# [14] = biological target: Dual specificity protein kinase CLK4 (Homo sapiens) (UniProt Q9HAZ1); test: qHTS Assay for Inhibitors of CDC-like Kinase 4 (ADP-Glo Assay) (AID 1771); note: nearly all actives have a fitted effect of over 70% in size; note: potency is the fitted concentration of half-maximal effect
# How it was run: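 Clk4 (25 nM) was incubated 1 hr at room temperature with 100 uM RS repeat peptide and 1 uM ATP in buffer with 2 mM MgCl2, 0.5 mM EGTA, 2.5 mM DTT. ADP formed was quantified by ADP-Glo luminescence.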
# [15] = biological target: Dual specificity protein kinase CLK4 (Homo sapiens) (UniProt Q9HAZ1); test: qHTS Assay for Inhibitors of CDC-like Kinase 4 (ADP-FP Assay) (AID 1795); note: nearly all actives have a fitted effect of over 60% in size; note: potency is the fitted concentration of half-maximal effect
# How it was run: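 Clk4 6.25 nM; RS peptide 100 uM; ATP 1 uM; 25 mM Tris pH 7.5, 10 mM MgCl2; 1 h reaction. ADP detected via antibody/orange tracer FP displacement; TG003 positive control.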
# [16] = biological target: Ubiquitin carboxyl-terminal hydrolase 1 (Homo sapiens) (UniProt O94782); test: Inhibitors of USP1/UAF1: Pilot qHTS (AID 504865); note: nearly all actives have a fitted effect of over 35% in size; note: potency is the fitted concentration of half-maximal effect
# Ubiquitin carboxyl-terminal hydrolase 1 (Homo sapiens), sequence (O94782 whole entry, looked up): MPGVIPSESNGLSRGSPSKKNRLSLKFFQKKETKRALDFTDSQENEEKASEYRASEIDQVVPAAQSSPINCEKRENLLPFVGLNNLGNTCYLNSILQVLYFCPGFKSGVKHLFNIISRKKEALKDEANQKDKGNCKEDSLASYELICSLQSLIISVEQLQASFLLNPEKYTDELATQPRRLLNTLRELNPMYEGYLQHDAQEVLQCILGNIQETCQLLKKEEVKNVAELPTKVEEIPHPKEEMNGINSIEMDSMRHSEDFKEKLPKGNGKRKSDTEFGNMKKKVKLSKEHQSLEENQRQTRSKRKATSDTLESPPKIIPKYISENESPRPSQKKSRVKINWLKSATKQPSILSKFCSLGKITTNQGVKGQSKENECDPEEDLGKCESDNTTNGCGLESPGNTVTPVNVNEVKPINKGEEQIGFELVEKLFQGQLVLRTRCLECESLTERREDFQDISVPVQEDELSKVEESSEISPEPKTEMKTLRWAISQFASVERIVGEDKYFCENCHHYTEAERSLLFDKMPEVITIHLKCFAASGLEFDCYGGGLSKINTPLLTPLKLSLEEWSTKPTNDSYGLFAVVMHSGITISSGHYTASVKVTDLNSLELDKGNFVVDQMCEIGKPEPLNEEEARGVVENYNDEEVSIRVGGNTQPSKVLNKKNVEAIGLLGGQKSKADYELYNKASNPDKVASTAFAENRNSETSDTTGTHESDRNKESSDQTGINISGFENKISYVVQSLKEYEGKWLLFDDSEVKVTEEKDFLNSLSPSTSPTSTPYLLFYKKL
# How it was run: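 In 50mM HEPES pH 7.8 containing 0.5mM EDTA, 1mM TCEP, 0.1 mg/ml BSA and 0.01% Tween-20, 1nM USP1/UAF1 is exposed to compound for 15 min, then Ub-Rho (150nM final) is added and fluorescence is read over time.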
# [17] = Primary qHTS for small molecule stabilizers of the endoplasmic reticulum resident proteome: Secreted ER Calcium Modulated Protein (SERCaMP) assay (AID 1508630); note: % is set by controls: 0 for no effect and ±100 for the full control effect
# How it was run: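 GLuc-SERCaMP-expressing SH-SY5Y cells, pretreated 16 h with compound, are challenged with thapsigargin to empty ER calcium stores; after 4 h, coelenterazine is added directly to the medium and luminescence is imaged.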
# [18] = biological target: Lysosomal acid glucosylceramidase (Homo sapiens) (UniProt P04062); test: Glucocerebrosidase-p2 (AID 348; in the data active = potency below about 10 µM; note: potency is the fitted concentration of half-maximal effect); settings: purified GBA, blue fluorogenic substrate, 40 min
# Lysosomal acid glucosylceramidase (Homo sapiens), sequence (P04062 whole entry, looked up): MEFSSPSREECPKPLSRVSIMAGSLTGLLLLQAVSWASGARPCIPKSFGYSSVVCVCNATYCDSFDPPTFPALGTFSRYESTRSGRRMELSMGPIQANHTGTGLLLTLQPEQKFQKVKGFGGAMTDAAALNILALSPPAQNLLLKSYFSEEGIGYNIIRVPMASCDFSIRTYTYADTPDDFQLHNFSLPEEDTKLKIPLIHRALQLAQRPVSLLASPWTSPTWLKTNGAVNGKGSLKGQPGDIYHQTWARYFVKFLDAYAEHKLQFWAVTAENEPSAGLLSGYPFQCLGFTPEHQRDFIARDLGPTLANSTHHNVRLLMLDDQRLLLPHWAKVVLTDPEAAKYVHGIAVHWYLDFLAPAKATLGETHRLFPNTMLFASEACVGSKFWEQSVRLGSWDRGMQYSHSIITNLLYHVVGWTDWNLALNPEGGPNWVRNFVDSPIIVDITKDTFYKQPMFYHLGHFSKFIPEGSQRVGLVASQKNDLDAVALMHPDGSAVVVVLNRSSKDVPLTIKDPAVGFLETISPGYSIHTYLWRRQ
# How it was run: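 Compounds titrated from 0.6 nM upwards against 0.2 nM enzyme in pH 5.9 citric acid/KH2PO4, taurocholate, tween-20; blue fluorogenic substrate 80 uM, 40 min room temperature, stopped and read Ex 365/Em 440 for AC50.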
# [19] = biological target: Cytochrome P450 2C9 (Homo sapiens) (UniProt P11712); test: qHTS Assay for Inhibitors and Substrates of Cytochrome P450 2C9 (AID 883); note: % is set by controls: 0 for no effect and ±100 for the full control effect; nearly all actives have a fitted effect of over 60% in size
# How it was run: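 Turnover of Luciferin-H (100uM, KM) by 10nM human CYP2C9 was measured over 60 min at 37C with NADPH regeneration; inhibitors and some substrates reduce luminescence. Data normalized to sulphaphenazole 57uM.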
# [20] = measured here: cell count channel max response
# [21] = measured here: lipid channel max response
structure (smiles),measurement,setting,value
Cc1ccccc1-c1nccc(NCc2cccs2)n1,"activity change, negative = inhibition",[1],-5.62% (inactive)
same,Potency,[2],0.501 µM (active)
same,"activity change, negative = inhibition",[3],1.22% (inactive)
same,"activity, negative = inhibition",[4],3.98% (inactive)
same,Potency,[5],> 46 µM (inactive)
same,Potency,[6],> 46 µM (inactive)
same,outcome,[7],inactive
same,Potency,[8],inactive
same,Potency,[9],2 µM (active)
same,Potency,[10],inactive
same,Potency,[11],3.98 µM (active)
same,"activity change, negative = inhibition",[12],6.73% (inactive)
same,max response,[12]; [20],-2.46%
same,max response,[12]; [21],6%
same,Potency,[13],inactive
same,Potency,[14],inactive
same,Potency,[15],inactive
same,Potency,[16],25.1 µM (active)
same,Potency,[17],inactive
Cc1noc(C)c1-c1cc(NCc2cccnc2)ncn1,Potency,[18],> 11.4 µM (inactive)
same,"activity change, negative = inhibition",[1],2.04% (inactive)
same,Potency,[2],1 µM (active)
same,"activity change, negative = inhibition",[3],-0.73% (inactive)
same,"activity, negative = inhibition",[4],8.46% (inactive)
same,Potency,[5],> 46 µM (inactive)
same,Potency,[6],> 46 µM (inactive)
same,outcome,[7],inactive
same,Potency,[8],inactive
same,"activity change, negative = inhibition",[19],9.31% [at 2.29 µM] (inactive)
same,"activity change, negative = inhibition",[12],2.28% (inactive)
same,max response,[12]; [20],5.59%
same,max response,[12]; [21],6.22%
same,Potency,[13],15.8 µM (active)
same,Potency,[14],22.4 µM (active)
same,Potency,[16],inactive
same,Potency,[17],inactive
Cn1cc(-c2nc3cnc(N4CCOCC4)nc3n(C3CC3)c2=O)c2ccccc21,"activity change, negative = inhibition",[1],-18.1% (inactive)
same,Potency,[2],3.16 µM (active)
same,"activity change, negative = inhibition",[3],-15.3% (inactive)
same,"activity, negative = inhibition",[4],11.5% (inactive)
same,Potency,[5],> 9.22 µM (inactive)
same,Potency,[6],> 46 µM (inactive)
same,outcome,[7],inactive
same,Potency,[8],inactive
same,Potency,[10],inactive
same,Potency,[11],inactive
same,"activity change, negative = inhibition",[12],8.36% (inactive)
same,max response,[12]; [20],17.1%
same,max response,[12]; [21],23.9%
same,Potency,[13],inactive
same,Potency,[14],inactive
same,Potency,[15],inactive
same,Potency,[16],inactive
same,Potency,[17],inactive
COCCNc1ncnc2ccc(-c3ccccc3C)cc12,"activity change, negative = inhibition",[1],-10.5% (inactive)
same,"activity change, negative = inhibition",[3],10.4% (inactive)
same,"activity, negative = inhibition",[4],-16.2% (inactive)
same,Potency,[5],> 46 µM (inactive)
same,Potency,[6],> 46 µM (inactive)
same,outcome,[7],inactive
same,"activity change, negative = inhibition",[12],-6.26% (inactive)
same,max response,[12]; [20],-10.5%
same,max response,[12]; [21],-19.3%
same,Potency,[13],14.1 µM (active)
same,Potency,[14],8.91 µM (active)
same,Potency,[15],11.2 µM (active)
same,Potency,[16],inactive
same,Potency,[17],inactive
COCCNc1ncnc2ccc(-c3ccoc3)cc12,Potency,[18],> 11.4 µM (inactive)
same,"activity change, negative = inhibition",[1],-23.8% (inactive)
same,Potency,[2],15.8 µM (active)
same,"activity change, negative = inhibition",[3],11.2% (inactive)
same,"activity, negative = inhibition",[4],-12.8% (inactive)
same,Potency,[5],> 46 µM (inactive)
same,Potency,[6],> 46 µM (inactive)
same,outcome,[7],inactive
same,Potency,[8],inactive
same,"activity change, negative = inhibition",[12],0.0459% (inactive)
same,max response,[12]; [20],6.14%
same,max response,[12]; [21],3.39%
same,Potency,[13],0.891 µM (active)
same,Potency,[14],1 µM (active)
same,Potency,[16],inactive
same,Potency,[17],inactive
